PubChem BioAssay (NCATS)
Results filed as inconclusive are left out. A number with no mark means an inactive call. Calls come from the whole dose curve; as a rule, active = well fitted cell-killing curve with a large enough effect; inconclusive = small, poorly fitted or top-dose-only effect, or effect the other way; inactive = flat fitted curve, though single readings scatter. Where a SMILES comes first, the peptide text is derived from it. [ ]: non-standard residue; d: D form. pGlu = O=C1CC[C@@H](C(=O)O)N1

What follows are compounds tested on PA-1 (assay: Primary qHTS to identify gynecologic anti-cancer compounds using libraries of approved drugs and bioactive compounds (AID 1345084; note: nearly all actives have a fitted effect of over 55% in size)). Conditions: Gynecologic cancer cell panel viability, ATPlite luminescence, 48 h; series mostly up to 57.5 µM; activity change, negative = cytotoxicity: at the top concentration.
Outline: (§1)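 Five-point cytotoxicity, 48 h drug exposure at 37 C, 5% CO2, on cells seeded 16 h beforehand. ATP content read by ATPlite luminescence.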
% is set by controls: 0 for no effect and ±100 for the full control effect.

Going from `CCCCCN(CCCOC)C(=O)C(CCC(=O)O)NC(=O)c1ccc(Cl)c(Cl)c1` (centres undefined) to `CCCCC(CC)CNC(=O)CC(C)OC(=O)CCC(=O)O` (centres undefined), the “activity change, negative = cytotoxicity” value falls from -1.61% to -2.76%.

Compared with `CCCCCCn1c(=O)c2c(ncn2C)n(C)c1=O`, `CCCCOCCOC(=O)c1cccnc1` is lower in “activity change, negative = cytotoxicity” value: 5.31% for the first, -3.24% for the second.

First: CCCc1ncc(C(=O)O)s1
Second: COc1ccc(CCC(C)=O)cc1
The “activity change, negative = cytotoxicity” value of the first is higher: 8.05% for the first, 0.0732% for the second.

Compared with `C/C(=N/NC(=O)c1ccncc1)C(=O)O`, `Cc1ccc(C(=O)C(=O)O)cc1C` is higher in “activity change, negative = cytotoxicity” value: 16% for the first, 24.8% for the second.

Compared with `COC(=O)/C=C(/C)N`, `COC(=O)c1ccc(NC(C)=O)cc1OC` is lower in “activity change, negative = cytotoxicity” value: 34.6% for the first, -0.536% for the second.

Compared with `NS(=O)(=O)c1cc2c(cc1Cl)CN(C1CCCCC1)C2=O`, `O=C1CC2(CCCC2)CC(=O)N1` is lower in “activity change, negative = cytotoxicity” value: 4.98% for the first, 0.155% for the second.

Compared with `O=C1NC(c2ccccc2)(c2ccccc2)C(=O)N1COP(=O)(O)O`, `CC(C)N(CCC(=O)c1ccc2ccccc2c1)Cc1ccccc1` is lower in “activity change, negative = cytotoxicity” value: 8.63% for the first, 0.706% for the second.

Compared with `CCc1cccc2c(CCO)c[nH]c12`, `Cc1coc2ccccc2c1=O` is higher in “activity change, negative = cytotoxicity” value: 2.14% for the first, 6.82% for the second.

Compared with `O=C(O)c1ccc(OCCN2CCCCC2)cc1`, `CC(=O)O[C@@H]1CC2C3CCc4cc(OC(=O)c5ccccc5)ccc4C3CCC2(C)[C@H]1OC(C)=O` (some centres undefined) is higher in “activity change, negative = cytotoxicity” value: -1.72% for the first, 18.1% for the second.

Compared with `CCCC(=O)O[C@]1(C(=O)CC)CC[C@H]2[C@@H]3CCC4=CC(=O)CC[C@]4(C)[C@H]3[C@@H](O)C[C@@]21C`, `Cc1ccc(C(C)OC(=O)C2(C)CCC(C(=O)O)C2(C)C)cc1` (centres undefined) is higher in “activity change, negative = cytotoxicity” value: -6.27% for the first, 1.11% for the second.

First: COC(=O)CCCCC(CCSS/C(CCO)=C(\C)N(C=O)Cc1cnc(C)nc1N)SC(C)=O (centres undefined)
Second: CCOC(=O)Oc1ccc(CCNC(=O)[C@H](CCSC)NC(C)=O)cc1OC(=O)OCC
The “activity change, negative = cytotoxicity” value of the first is lower: 0.616% for the first, 1.23% for the second.

Going from `CC(=O)N[C@@H](CO)C(=O)N[C@@H](CC(=O)O)C(=O)N[C@@H](CCCCN)C(=O)N1CCC[C@H]1C(=O)O` (Ac-SDKP-OH) to `CCNC(=O)[C@@H]1CCCN1C(=O)[C@H](CCCN=C(N)N)NC(=O)[C@H](CC(C)C)NC(=O)CNC(=O)[C@H](Cc1ccc(O)cc1)NC(=O)[C@H](CO)NC(=O)[C@H](Cc1c[nH]c2ccccc12)NC(=O)[C@H](Cc1cnc[nH]1)NC(=O)[C@@H]1CCC(=O)N1` ([pGlu]HWSYGLRP-NHEt), the “activity change, negative = cytotoxicity” value falls from 8.82% to -2.72%.

Compared with `Cc1ccc2c(Cl)cc(Cl)c(O)c2n1`, `CC(Oc1c(Cl)cccc1Cl)C1=NCCN1` (centres undefined) is lower in “activity change, negative = cytotoxicity” value: 7.89% for the first, 1.03% for the second.

Compared with `N#CC1(c2ccc(F)cc2)CCC(=O)CC1`, `Fc1ccc(C(c2ccc(F)cc2)N2CCNCC2)cc1` is lower in “activity change, negative = cytotoxicity” value: 7.33% for the first, -2.06% for the second.

First: CC1(C)OC(=O)Nc2ccc(Br)cc21
Second: Cc1[nH]cnc1-c1ccc(Cl)cc1
The “activity change, negative = cytotoxicity” value of the first is higher: -2.31% for the first, -3.02% for the second.

First: Cc1cccc(C)c1NC(=O)c1ccc(N)cc1
Second: Cc1cccc(OCC(O)CNC(C)(C)C)c1C (centres undefined)
The “activity change, negative = cytotoxicity” value of the first is lower: -0.0195% for the first, 2.27% for the second.

Going from `COC(=O)c1cc(Cl)c(NC(C)=O)cc1OC` to `CCc1cc2cc(OC)c(OC)cc2c(Cc2ccccc2)n1`, the “activity change, negative = cytotoxicity” value rises from -3.23% to -1.31%.

First: CSCC[C@H](NC(=O)[C@H](Cc1c[nH]c2ccccc12)NC(=O)CCNC(=O)OC(C)(C)C)C(=O)N[C@@H](CC(=O)O)C(=O)N[C@@H](Cc1ccccc1)C(N)=O
Second: CC(C)C(=O)OCc1cccc(OC(=O)[C@@H]2N3C(=O)[C@@H](NC(=O)Cc4ccccc4)[C@H]3SC2(C)C)c1
The “activity change, negative = cytotoxicity” value of the first is higher: 8.86% for the first, 4.04% for the second.

With `Cc1sccc1Br` the “activity change, negative = cytotoxicity” value was -2.47%.

What follows are compounds tested on SKOV3 in the same assay as above. Conditions: Gynecologic cancer cell panel viability, ATPlite luminescence, 48 h; series mostly up to 57.5 µM; activity change, negative = cytotoxicity: at the top concentration.
Outline: as §1

First: CCCCCN(CCCOC)C(=O)C(CCC(=O)O)NC(=O)c1ccc(Cl)c(Cl)c1 (centres undefined)
Second: CCCCC(CC)CNC(=O)CC(C)OC(=O)CCC(=O)O (centres undefined)
The “activity change, negative = cytotoxicity” value of the first is lower: -1.57% for the first, 0.555% for the second.

Compared with `CCCCCCn1c(=O)c2c(ncn2C)n(C)c1=O`, `CCCCOCCOC(=O)c1cccnc1` is lower in “activity change, negative = cytotoxicity” value: 5.56% for the first, -5.87% for the second.

First: CCCc1ncc(C(=O)O)s1
Second: COc1ccc(CCC(C)=O)cc1
The “activity change, negative = cytotoxicity” value of the first is lower: 1.53% for the first, 1.6% for the second.

Compared with `C/C(=N/NC(=O)c1ccncc1)C(=O)O`, `Cc1ccc(C(=O)C(=O)O)cc1C` is lower in “activity change, negative = cytotoxicity” value: -0.582% for the first, -8.58% for the second.

Going from `COC(=O)/C=C(/C)N` to `COC(=O)c1ccc(NC(C)=O)cc1OC`, the “activity change, negative = cytotoxicity” value falls from -0.159% to -27.9%.

First: NS(=O)(=O)c1cc2c(cc1Cl)CN(C1CCCCC1)C2=O
Second: O=C1CC2(CCCC2)CC(=O)N1
The “activity change, negative = cytotoxicity” value of the first is lower: 0.156% for the first, 4.08% for the second.

Compared with `O=C1NC(c2ccccc2)(c2ccccc2)C(=O)N1COP(=O)(O)O`, `CC(C)N(CCC(=O)c1ccc2ccccc2c1)Cc1ccccc1` is lower in “activity change, negative = cytotoxicity” value: -2.94% for the first, -38% for the second.

Compared with `CCc1cccc2c(CCO)c[nH]c12`, `Cc1coc2ccccc2c1=O` is lower in “activity change, negative = cytotoxicity” value: 5.31% for the first, 0.303% for the second.

Going from `O=C(O)c1ccc(OCCN2CCCCC2)cc1` to `CC(=O)O[C@@H]1CC2C3CCc4cc(OC(=O)c5ccccc5)ccc4C3CCC2(C)[C@H]1OC(C)=O` (some centres undefined), the “activity change, negative = cytotoxicity” value rises from -0.861% to 8.26%.

First: CCCC(=O)O[C@]1(C(=O)CC)CC[C@H]2[C@@H]3CCC4=CC(=O)CC[C@]4(C)[C@H]3[C@@H](O)C[C@@]21C
Second: Cc1ccc(C(C)OC(=O)C2(C)CCC(C(=O)O)C2(C)C)cc1 (centres undefined)
The “activity change, negative = cytotoxicity” value of the first is lower: -27.7% for the first, -1.77% for the second.

Going from `COC(=O)CCCCC(CCSS/C(CCO)=C(\C)N(C=O)Cc1cnc(C)nc1N)SC(C)=O` (centres undefined) to `CCOC(=O)Oc1ccc(CCNC(=O)[C@H](CCSC)NC(C)=O)cc1OC(=O)OCC`, the “activity change, negative = cytotoxicity” value falls from 10.8% to -2.32%.

First: CC(=O)N[C@@H](CO)C(=O)N[C@@H](CC(=O)O)C(=O)N[C@@H](CCCCN)C(=O)N1CCC[C@H]1C(=O)O (Ac-SDKP-OH)
Second: CCNC(=O)[C@@H]1CCCN1C(=O)[C@H](CCCN=C(N)N)NC(=O)[C@H](CC(C)C)NC(=O)CNC(=O)[C@H](Cc1ccc(O)cc1)NC(=O)[C@H](CO)NC(=O)[C@H](Cc1c[nH]c2ccccc12)NC(=O)[C@H](Cc1cnc[nH]1)NC(=O)[C@@H]1CCC(=O)N1 ([pGlu]HWSYGLRP-NHEt)
The “activity change, negative = cytotoxicity” value of the first is higher: 6.75% for the first, -4.49% for the second.

Compared with `Cc1ccc2c(Cl)cc(Cl)c(O)c2n1`, `CC(Oc1c(Cl)cccc1Cl)C1=NCCN1` (centres undefined) is lower in “activity change, negative = cytotoxicity” value: 8.94% for the first, 0% for the second.

First: N#CC1(c2ccc(F)cc2)CCC(=O)CC1
Second: Fc1ccc(C(c2ccc(F)cc2)N2CCNCC2)cc1
The “activity change, negative = cytotoxicity” value of the first is lower: 2.88% for the first, 5.28% for the second.

Going from `CC1(C)OC(=O)Nc2ccc(Br)cc21` to `Cc1[nH]cnc1-c1ccc(Cl)cc1`, the “activity change, negative = cytotoxicity” value rises from 0% to 25.2%.

First: Cc1cccc(C)c1NC(=O)c1ccc(N)cc1
Second: Cc1cccc(OCC(O)CNC(C)(C)C)c1C (centres undefined)
The “activity change, negative = cytotoxicity” value of the first is lower: -10.5% for the first, -1.13% for the second.

Compared with `COC(=O)c1cc(Cl)c(NC(C)=O)cc1OC`, `CCc1cc2cc(OC)c(OC)cc2c(Cc2ccccc2)n1` is lower in “activity change, negative = cytotoxicity” value: 10.9% for the first, -10.6% for the second.

First: CSCC[C@H](NC(=O)[C@H](Cc1c[nH]c2ccccc12)NC(=O)CCNC(=O)OC(C)(C)C)C(=O)N[C@@H](CC(=O)O)C(=O)N[C@@H](Cc1ccccc1)C(N)=O
Second: CC(C)C(=O)OCc1cccc(OC(=O)[C@@H]2N3C(=O)[C@@H](NC(=O)Cc4ccccc4)[C@H]3SC2(C)C)c1
The “activity change, negative = cytotoxicity” value of the first is higher: 19.6% for the first, 12.6% for the second.

In the case of `Cc1sccc1Br`, the “activity change, negative = cytotoxicity” value is reported as 19.6%.
